Test results taken from PubChem BioAssay (EPA / NIEHS).
Inconclusive results are not listed. Active and inactive are the calls of the source. How the source made its calls, unless noted: active means hit-call score of the fitted dose curve at least 0.9, where 1 is the maximum; inactive means score below 0.9.

What was measured:
[1] = TOX21_p53_BLA_p2_viability: Viability Assessment in the Tox21 HCT-116 p53 Agonism Beta-lactamase Assay, Phase 2 (AID 2283591; active means hit-call score of the fitted dose curve at least 0.9, where 1 is the maximum;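 further: compound exposure lasted 16 h at 37 °C; actives lower the ATP signal meaning cytotoxicity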)
Outline: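 HCT-116 p53-bla cells (4000/well) rested 5 h at 37C, then received compounds in DMSO (217-fold dilution) for 16 h at 37C, 5% CO2. After the CCF4 read, CellTiter-Glo was added; ATP luminescence was read after 30 min at room temperature.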

[2] = biological target: Cellular tumor antigen p53 (Homo sapiens) (UniProt P04637); experiment: TOX21_p53_BLA_p2_ratio: Tox21 HCT-116 p53 Agonism Beta-lactamase Assay, Ratio, Phase 2 (AID 2283592; active means hit-call score of the fitted dose curve at least 0.9, where 1 is the maximum)
Outline: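 Human colon HCT116 cells with an inducible p53 beta-lactamase reporter are exposed to test chemicals for 16 h at 37C. Reporter induction is read as the 460/530 nm emission ratio after CCF4-AM loading, normalized to DMSO.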

[3] = TOX21_p53_BLA_p4_viability: Viability Assessment in the Tox21 HCT-116 p53 Agonism Beta-lactamase Assay, Phase 4 (AID 2283597; active means hit-call score of the fitted dose curve at least 0.9, where 1 is the maximum;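 further: hits lower the luminescence signal meaning cytotoxicity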)
Outline: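 Luminescent ATP readout (CellTiter-Glo, 30 min, room temperature) in the same wells as the p53 bla ratio. HCT116 cells were treated for 16 h at 37C with DMSO-dissolved compounds.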

[4] = TOX21_p53_BLA_p5_viability: Viability Assessment in the Tox21 HCT-116 p53 Agonism Beta-lactamase Assay, Phase 5 (AID 2283600; active means hit-call score of the fitted dose curve at least 0.9, where 1 is the maximum)
Outline: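 Seeded cells (4000/well) settle 5 h before compound addition. Plates then incubate 16 h at 37C, receive FRET substrate for 2 h, and finally CellTiter-Glo, with luminescence measured after a 30 min room-temperature incubation.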

[5] = CCTE_Shafer_MEA_dev_firing_rate_mean: CCTE's Neural Network Formation Assay for Mean Firing Rate, Shafer Lab (AID 2284031)
Outline: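 Primary rat cortical neurons on 48-well, 16-electrode MEAs (PEI-coated, laminin at plating), exposed from day 0 with compound renewed at DIV 5 and 9. Spikes recorded DIV 5, 7, 9, 12; well-mean firing rate collapsed to trapezoidal AUC, loss-of-signal vs DMSO.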

[6] = CCTE_Shafer_MEA_dev_per_burst_spike_percent: CCTE's Neural Network Formation Assay for Percent of Spikes in a Burst, Shafer Lab (AID 2284032)
Outline: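 Rat primary cortical neurons on 16-electrode MEA wells, dosed from plating day 0 for 12 days with renewal on DIV 5 and 9; spikes-in-bursts percentage averaged over bursting electrodes, collapsed as AUC across days 5, 7, 9, 12; loss direction versus DMSO.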

[7] = CCTE_Shafer_MEA_dev_active_electrodes_number: CCTE's Neural Network Formation Assay for Number of Active Electrodes, Shafer Lab (AID 2284040; active means hit-call score of the fitted dose curve at least 0.9, where 1 is the maximum)
Outline: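 Rat cortical primary cultures, 1.5 x 10^5 cells/well, PEI-coated MEA, laminin drop. Continuous exposure DIV 0–12; full media/compound change DIV 5, 9. Readout: electrodes with mean firing ≥5 spikes/min; AUC across days; loss vs DMSO.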

[8] = CCTE_Shafer_MEA_dev_burst_rate: CCTE's Neural Network Formation Assay for Burst Rate, Shafer Lab (AID 2284042)
Outline: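 Developmental network assay measuring how 12-day exposure of rat cortical neuron cultures alters bursting on extracellular MEA recordings. Values are AUC of well-mean burst rate across four recording days, relative to DMSO vehicle.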

[9] = CCTE_Shafer_MEA_dev_bursting_electrodes_number: CCTE's Neural Network Formation Assay for Number of Bursting Electrodes, Shafer Lab (AID 2284043; active means hit-call score of the fitted dose curve at least 0.9, where 1 is the maximum)
Outline: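 Primary rat cortical neurons were cultured on PEI-coated 48-well MEA plates (16 electrodes/well) and exposed from plating through day 12, with compound renewed at feeds on DIV 5 and 9. Electrodes bursting ≥1 per 2 min were counted on DIV 5, 7, 9, 12; trapezoidal AUC taken.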

[10] = CCTE_Shafer_MEA_dev_per_burst_interspike_interval: CCTE's Neural Network Formation Assay for Burst Interspike Interval, Shafer Lab (AID 2284044);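 further: mean spike spacing inside bursts as AUC over recordings on days 5 7 9 12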
Outline: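 Spontaneous activity of maturing rat cortical networks is recorded on DIV 5, 7, 9 and 12 under chronic compound exposure beginning at plating. Endpoint: burst interspike interval well-mean, collapsed into trapezoidal AUC and fitted in the negative direction relative to DMSO.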

[11] = CCTE_Shafer_MEA_dev_burst_duration_mean: CCTE's Neural Network Formation Assay for Mean Burst Duration, Shafer Lab (AID 2284045)
Outline: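 Primary rat cortical neurons on PEI-coated 16-electrode MEA wells, exposed from plating through day 12 with compound renewed at DIV 5 and 9; spontaneous activity recorded days 5, 7, 9, 12. Well-mean burst duration collapsed as trapezoidal AUC, fitted for loss versus DMSO.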

[12] = CCTE_Shafer_MEA_dev_interburst_interval_mean: CCTE's Neural Network Formation Assay for Mean Interburst Interval, Shafer Lab (AID 2284046);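 further: well-mean interburst interval of bursting electrodes as AUC over four recording days; curve fitted for decrease in interburst interval relative to DMSO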
Outline: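 Network formation assay in primary rat cortical cultures, exposed from DIV 0 to 12. Mean interburst interval per well, integrated as AUC over four recordings.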

[13] = CCTE_Shafer_MEA_dev_inter_network_spike_interval_mean: CCTE's Neural Network Formation Assay for Mean Inter-network Spike Interval, Shafer Lab (AID 2284047)
Outline: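 Compound was given at plating to primary rat cortical neurons and renewed with full medium changes on DIV 5 and 9. Extracellular activity was recorded on days 5, 7, 9, 12; AUC values were fitted for loss relative to DMSO control.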

[14] = CCTE_Shafer_MEA_dev_network_spike_number: CCTE's Neural Network Formation Assay for Number of Network Spikes, Shafer Lab (AID 2284048);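 further: synchronized bursts across electrodes counted on days 5 7 9 12 and integrated as AUC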
Outline: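 Primary rat cortical neurons were seeded at 1.5 x 10^5 cells/well on PEI-coated 16-electrode MEA wells with laminin, exposed from plating day 0, compound renewed at DIV 5 and 9. Network spikes were recorded on days 5, 7, 9, 12 and summarized as trapezoidal AUC versus DMSO.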

[15] = CCTE_Shafer_MEA_dev_spike_duration_mean: CCTE's Neural Network Formation Assay for Mean Spike Duration, Shafer Lab (AID 2284051);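 further: mean network spike duration pooled as area under curve over DIV 5 to 12 recordings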
Outline: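 With DMSO as baseline, loss of mean network spike duration was scored from extracellular recordings of rat cortical neurons on MEA plates. Exposure spanned plating to DIV 12; the four recording days were collapsed into one AUC value.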

[16] = CCTE_Shafer_MEA_dev_network_spike_duration_std: CCTE's Neural Network Formation Assay for Standard Deviation of Network Spike Duration, Shafer Lab (AID 2284052);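 further: area under curve of spike duration SD across recording days 5 to 12; hits are decreases in network spike duration SD versus DMSO vehicle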
Outline: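 Developing networks of rat cortical neurons were exposed over twelve days in vitro on 48-well MEA plates. Trapezoidal AUC of recordings (DIV 5–12) was analysed for signal loss relative to DMSO vehicle.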

[17] = CCTE_Shafer_MEA_dev_per_network_spike_spike_number_mean: CCTE's Neural Network Formation Assay for Mean Number of Spikes in a Network Spike, Shafer Lab (AID 2284053)
Outline: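 First, rat cortical cells (1.5 x 10^5/well) were seeded onto MEA wells; second, dosing began at plating and was refreshed on DIV 5 and 9; finally, network-spike spike counts across DIV 5–12 were summarized as AUC.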

[18] = CCTE_Shafer_MEA_dev_per_network_spike_spike_percent: CCTE's Neural Network Formation Assay for Percent of Spikes in a Network Spike, Shafer Lab (AID 2284054)
Outline: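 Primary rat cortical neurons on 16-electrode MEA wells (PEI-coated, laminin at plating), exposed from day 0 with renewal at DIV 5 and 9; spikes within 0.05 s of network-spike peaks over total spikes, AUC across days 5, 7, 9, 12.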

[19] = UKN5_HCS_SBAD2_cell_viability: Viability Assessment in the University of Konstanz (UKN) Leist Lab Neurite Outgrowth Assay in human iPSC-derived immature Dorsal Root Ganglia Neurons (UKN5) (AID 2284056)
Outline: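 iPSC-derived immature peripheral neurons (SBAD2) seeded on Matrigel with CHIR99021, SU5402 and DAPT, dosed 1 h later for 24 h. Viability from Hoechst H-33342 and calcein-AM live staining, high-content imaging; bidirectional fit versus DMSO.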

[20] = CCTE_Shafer_MEA_dev_LDH: CCTE's Lactate Dehydrogenase Assay for Cytotoxicity in the Neural Network Formation Assay, Shafer Lab (AID 2284068; active means hit-call score of the fitted dose curve at least 0.9, where 1 is the maximum;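 further: exposure for twelve days from plating with re-dosing on DIV 5 and 9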)
Outline: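 Developing rat cortical networks on MEA plates are exposed to compound for 12 days from plating. LDH activity is measured spectrophotometrically, with DMSO as baseline.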

[21] = UKN5_HCS_SBAD2_neurite_outgrowth: University of Konstanz (UKN) Leist Lab Neurite Outgrowth Assay in human iPSC-derived immature Dorsal Root Ganglia Neurons (UKN5) (AID 2284070); conditions: actives raise or lower the signal
Outline: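 Human iPSC-derived immature DRG neurons (SBAD2) on Matrigel with CHIR99021 (1.5 uM), SU5402 (5 uM), DAPT (5 uM); compounds added 1 h post-seeding for 24 h. Calcein-AM neurite area imaged; bidirectional fit vs DMSO.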

[22] = CCTE_Shafer_MEA_dev_mutual_information_norm: CCTE's Neural Network Formation Assay for Mutual Information Normalization, Shafer Lab (AID 2284091)
Outline: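 Rat cortical cultures, 48-well MEA, continuous exposure DIV 0–12 with full media/compound change DIV 5 and 9. Readout: inter-electrode mutual information, AxIS adaptive spike detection; AUC across DIV 5/7/9/12 recordings; DMSO baseline, negative fitting direction.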

[23] = CCTE_Shafer_MEA_dev_correlation_coefficient_mean: CCTE's Neural Network Formation Assay for Mean Correlation Coefficient, Shafer Lab (AID 2284093)
Outline: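 Extracellular firing from rat cortical networks on 48-well MEAs, DMSO-referenced, negative fitting direction. Compound present from plating to DIV12; mean pairwise correlation per well integrated over DIV5–12 recordings by trapezoidal AUC.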

[24] = UKN2_HCS_IMR90_neural_migration: University of Konstanz (UKN) Leist Lab Neural Crest Cell Migration Assay in human induced IMR90 Pluripotent Stem Cells (UKN2) (AID 2284204); conditions: actives raise or lower the signal
Outline: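 iPSC-derived IMR90 neural crest cells on PLO/laminin/fibronectin were seeded around silicone stoppers; after stopper removal, migration in N2-S medium with EGF and FGF ran 24 h before 24 h chemical exposure. Calcein-AM/Hoechst high-content imaging; bidirectional fit versus DMSO.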

[25] = UKN4_HCS_LUHMES_neurite_outgrowth: University of Konstanz (UKN) Leist Lab Neurite Outgrowth Assay in human LUHMES cells (UKN4) (AID 2284206); conditions: actives raise or lower the signal
Outline: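 LUHMES neuronal precursors differentiated 2 days, replated without cAMP/GDNF, then exposed to chemicals for 24 h. Neurite area imaged by high-content microscopy after calcein-AM staining; Hoechst H-33342 marks viability. Bidirectional fit versus DMSO.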

[26] = CCTE_Mundy_HCI_Cortical_Synap_Neur_Matur_NeuriteSpotCountPerNeuriteLength: CCTE's Synaptogenesis and Neurite Maturation Assay in rat cortical cells for Neurite Spot Count per Neurite Length, Mundy Lab (AID 2284210)
Outline: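 Rat primary cortical cultures, glia arrested with AraC at DIV 5, were dosed with media change at DIV 7 and fixed at DIV 12. Synaptophysin puncta per MAP2-labelled neurite length were quantified by high-content imaging versus DMSO.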

[27] = CCTE_Mundy_HCI_Cortical_NOG_NeuriteLength: CCTE's Neurite Outgrowth Assay in rat cortical cells for Neurite Length, Mundy Lab (AID 2284213)
Outline: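 Neurite length was read by high-content imaging of βIII-tubulin-labelled neurites in rat primary cortical cultures. Activity was fitted relative to DMSO.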

[28] = CCTE_Mundy_HCI_Cortical_Synap_Neur_Matur_NeuriteLength: CCTE's Synaptogenesis and Neurite Maturation Assay in rat cortical cells for Neurite Length, Mundy Lab (AID 2284214)
Outline: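 Rat primary cortical cells were plated, treated with AraC at DIV 5 to arrest glial growth, then chemical-dosed with media change at DIV 7 through DIV 12. Fixed cells stained for MAP2, synaptophysin and Hoechst; neurite length quantified by high-content imaging.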

[29] = CCTE_Mundy_HCI_Cortical_Synap_Neur_Matur_NeuriteSpotCountPerNeuron: CCTE's Synaptogenesis and Neurite Maturation Assay in rat cortical cells for Neurite Spot Count per Neuron Count, Mundy Lab (AID 2284215)
Outline: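 Developing rat cortical neurons, with glia suppressed by AraC, are exposed to chemicals from DIV 7 to DIV 12. Automated fluorescence imaging of MAP2-labelled neurites and synaptophysin puncta yields a count per neuron, normalised against DMSO wells.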

[30] = CCTE_Mundy_HCI_Cortical_Synap_Neur_Matur_SynapseCount: CCTE's Synaptogenesis and Neurite Maturation Assay in rat cortical cells for Synapse Count, Mundy Lab (AID 2284218)
Outline: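 Rat primary cortical cells in 96-well plates received AraC at DIV 5 and were dosed with chemicals at DIV 7 with media change, through DIV 12 (288.33 h). Synapses per neuron counted by high-content imaging of MAP2/synaptophysin/Hoechst staining, versus DMSO baseline.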

[31] = CCTE_Mundy_HCI_Cortical_Synap_Neur_Matur_CellBodySpotCount: CCTE's Synaptogenesis and Neurite Maturation Assay in rat cortical cells for Cell Body Spot Count, Mundy Lab (AID 2284223)
Outline: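 Chemicals were applied to AraC-treated rat primary cortical cells at DIV 7 and measured at DIV 12. Fixed cells were labelled for MAP2, synaptophysin and nuclei, and high-content imaging gave cell body synaptophysin spot counts per neuron relative to DMSO.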

[32] = UKN2_HCS_IMR90_cell_viability: Viability Assessment in the University of Konstanz (UKN) Leist Lab Neural Crest Cell Migration Assay in human induced IMR90 Pluripotent Stem Cells (UKN2) (AID 2284233);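 further: viability of neural crest cells differentiated from IMR90 iPSC measured by calcein-AM fluorescence imaging; cells exposed to compound for 24 h after a 24 h migration phase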
Outline: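 iPSC-derived (IMR90) neural crest cells seeded around silicone stoppers on PLO/laminin/fibronectin; after 24 h migration in N2-S with EGF/FGF, chemical added for 24 h. Calcein-AM/Hoechst stained 30 min, high-content imaged; bidirectional fit versus DMSO.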

[33] = CCTE_Mundy_HCI_hNP1_Casp3_7: CCTE's Caspase-Glo 3/7 Assay in human neuroprogenitor cells for Apoptosis, Mundy Lab (AID 2284240)
Outline: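 Neuroepithelial-lineage stem cells from WA09 embryonic cells were treated with chemicals after 40–44 h of culture. Twenty-four hours later, caspase-3/7 activation was detected luminescently after a 30 min room-temperature reagent step, with DMSO as baseline.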

Measured: outcome

Cellular tumor antigen p53 (Homo sapiens), sequence (P04637 whole entry, looked up): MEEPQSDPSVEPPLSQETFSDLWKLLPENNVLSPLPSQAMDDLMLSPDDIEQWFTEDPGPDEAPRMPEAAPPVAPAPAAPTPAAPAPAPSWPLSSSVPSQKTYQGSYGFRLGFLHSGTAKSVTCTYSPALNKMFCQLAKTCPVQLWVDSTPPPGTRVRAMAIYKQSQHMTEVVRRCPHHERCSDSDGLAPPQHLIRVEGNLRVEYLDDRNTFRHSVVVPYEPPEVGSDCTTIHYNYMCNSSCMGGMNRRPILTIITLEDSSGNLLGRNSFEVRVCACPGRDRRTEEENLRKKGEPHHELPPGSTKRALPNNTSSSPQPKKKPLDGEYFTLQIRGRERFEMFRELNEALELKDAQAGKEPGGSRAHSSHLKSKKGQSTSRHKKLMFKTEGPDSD

COC(=O)[C@H]1[C@@H](OC(=O)c2ccccc2)C[C@@H]2CC[C@H]1N2C
inactive: all assays above
